# Screen size: about 310,000 compounds; about 14,000 (4.5%) showed an effect of 50% or more. The effect is printed as a negative number. This is one part of a sample in which strong results are shown more often than they occur.
# Target: human ether-à-go-go-related gene (hERG) potassium channel (human, UniProt Q12809)
# Assay: primary screen, population patch clamp on CHO cells stably expressing hERG; higher = less effect of the substance
# 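Further: peak tail current of the secondary pulse compared with the same well before compound.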
# Sequence of human ether-à-go-go-related gene (hERG) potassium channel (Q12809 whole entry, looked up): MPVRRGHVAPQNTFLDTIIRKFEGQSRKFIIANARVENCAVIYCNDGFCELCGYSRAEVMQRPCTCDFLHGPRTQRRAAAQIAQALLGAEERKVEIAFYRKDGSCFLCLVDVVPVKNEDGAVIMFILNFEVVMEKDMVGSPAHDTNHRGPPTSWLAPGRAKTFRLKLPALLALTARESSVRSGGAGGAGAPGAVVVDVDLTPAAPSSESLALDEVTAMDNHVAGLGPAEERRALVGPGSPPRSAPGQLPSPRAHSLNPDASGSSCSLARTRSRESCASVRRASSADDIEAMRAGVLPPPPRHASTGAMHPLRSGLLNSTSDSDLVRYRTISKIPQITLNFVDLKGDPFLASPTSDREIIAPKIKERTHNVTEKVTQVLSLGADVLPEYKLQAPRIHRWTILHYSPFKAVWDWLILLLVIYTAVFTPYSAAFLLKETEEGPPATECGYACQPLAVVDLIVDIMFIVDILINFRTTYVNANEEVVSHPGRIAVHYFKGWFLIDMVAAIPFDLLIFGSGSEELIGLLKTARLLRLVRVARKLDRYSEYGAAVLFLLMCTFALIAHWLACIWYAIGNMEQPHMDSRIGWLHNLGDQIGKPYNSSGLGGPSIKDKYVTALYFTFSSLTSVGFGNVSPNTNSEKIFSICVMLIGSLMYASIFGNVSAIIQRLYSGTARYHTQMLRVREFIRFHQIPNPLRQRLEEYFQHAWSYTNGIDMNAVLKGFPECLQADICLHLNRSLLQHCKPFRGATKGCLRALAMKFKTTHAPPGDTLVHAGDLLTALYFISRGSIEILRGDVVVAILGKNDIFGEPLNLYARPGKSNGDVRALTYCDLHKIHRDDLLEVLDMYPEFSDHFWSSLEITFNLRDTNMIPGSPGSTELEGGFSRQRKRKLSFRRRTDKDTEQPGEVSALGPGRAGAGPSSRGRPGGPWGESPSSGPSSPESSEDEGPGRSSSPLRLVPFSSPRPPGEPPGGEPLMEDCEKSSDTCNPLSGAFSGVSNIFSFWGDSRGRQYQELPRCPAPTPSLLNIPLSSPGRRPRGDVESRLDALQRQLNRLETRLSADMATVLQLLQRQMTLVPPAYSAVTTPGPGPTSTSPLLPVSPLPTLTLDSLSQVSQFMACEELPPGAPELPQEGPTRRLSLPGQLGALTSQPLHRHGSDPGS
row,SMILES,"hERG current change (%, negative = inhibition) at 10uM"
1,COc1ccc(C(=O)CN2C3=NCCCN3c3ccccc32)cc1OC,-36.5%
2,Cn1c(SCC(=O)c2ccccc2)nnc1-c1ccc(O)cc1,-11.2%
3,COc1cc(C(CC(=O)N2CCCC2)c2c(OC)cc(OC)c3c(-c4ccccc4)cc(=O)oc23)cc(OC)c1OC (centres unmarked),-10.5%
4,COc1cccc(CNCCO)c1OCc1ccccc1Cl.Cl,-8.68%
5,CC(CCc1ccccc1)NC(=O)CNc1cccc([N+](=O)[O-])c1 (centres unmarked),-30.1%
6,COc1ccc(C2=Nn3c(nnc3-c3ccc(OC)cc3)SC2)cc1,-55%
7,CN(Cc1nc2ccccc2c(=O)[nH]1)C(=O)c1ccc(S(=O)(=O)N(C)C)cc1,4.04%
8,Cl.O=C(CN1CCCC1)N1c2ccccc2Sc2ccc(Cl)cc21,0.273%
9,Fc1ccc(-c2oncc2-c2nnnn2-c2ccccc2)cc1F,-15.4%
10,O=C(CSc1cccc[n+]1[O-])Nc1ccc2c(c1)OCO2,6.96%
11,O=S(=O)(c1ccc(Cl)cc1)N1CCN2CCCC2C1 (centres unmarked),-6.01%
12,Cc1cccc(C)c1NS(=O)(=O)c1c(C)[nH]c(=O)[nH]c1=O,-14.2%
13,COc1ccc(C(=O)NCc2cc(C)nc3ccccc23)cc1OC,-8.56%
14,Cc1ccc(OCC(=O)Nc2cc(-c3nn4c(C)nnc4s3)ccc2C)cc1,-24.7%
15,COc1ccc(-c2cc(C(=O)O)nc3ccc4ccccc4c23)cc1OC,12.6%
16,N#CC1(NC(=O)COC(=O)c2ccc(-c3ccc(O)cc3)cc2)CCCCC1,7.22%
17,Br.N=c1n(CCN2CCCCC2)c2ccccc2n1CC(=O)c1ccc(Cl)c(Cl)c1,-72.6%
18,CCCc1cc(NCCCN2CCOCC2)n2c(nc3ccccc32)c1C#N,-75.7%
19,Cc1ccc(S(=O)(=O)Nc2c(NC3CCCCC3)c3ccccc3oc2=O)cc1,-33.9%
20,CCc1ccc(OCC2c3cc(OC)c(OC)cc3CCN2C(C)=O)cc1 (centres unmarked),-11.5%
21,Cc1ccc(-n2cc(-c3ccccc3)c3c(N4CCN(C)CC4)ncnc32)cc1,-9.95%
22,CN(C)C(CNC(=O)c1cccc(C(F)(F)F)c1)c1ccco1 (centres unmarked),-11.8%
23,CN(C)CCNC(=O)NC(=O)c1ccc(Cl)cc1,-14.7%
24,CCOC(=O)c1c(CN2CCCCC2)n(C)c2cc(Br)c(O)cc12,-68.2%
25,O=C(/C=C/c1ccccc1)N/C(=C/c1ccccc1)C(=O)Nc1ccccc1O,-27.3%
26,COc1cc(/C=N/NC(=O)c2nnn(-c3nonc3N)c2C(C)C)ccc1OCc1ccc(F)cc1,31.1%
27,Cc1nc2ccccc2c(=O)n1CCN1CCOCC1,4.18%

row,SMILES,"hERG current change (%, negative = inhibition) at 10uM"
1,COc1ccc(C(CNC(=O)C(C)(C)Oc2ccc(Cl)cc2)N2CCCCC2)cc1 (centres unmarked),-53.8%
2,O=C(NCCc1ccccc1)c1ccc2nc(N3CCOCC3)sc2c1,3.75%
3,COc1ccc(CC(=O)N2CCc3cc(OC)c(OC)cc3C2)cc1,-6.59%
4,O=C(CCNS(=O)(=O)c1ccccc1C(F)(F)F)N1CCN(c2ccccc2O)CC1,-26.9%
5,Nc1nc(SC2c3cccc4cccc(c34)C2NS(=O)(=O)c2ccccc2)n[nH]1 (centres unmarked),5.88%
6,COc1cc(C(CCN2CCCCC2)c2c(OC)cc(OC)c3c(C)cc(=O)oc23)cc(OC)c1OC (centres unmarked),-99.6%
7,COc1cc2cc(CN(CCN3CCOCC3)C(=O)Nc3ccc(F)cc3)c(=O)[nH]c2cc1OC,-28.6%
8,COc1ccc2ccccc2c1CNC(C)c1ccccc1.O=C(O)C(=O)O (centres unmarked),-44.4%
9,O=C1C2CCCN2C(=O)N1CCCCN1CCN(c2cccc(Cl)c2)CC1 (centres unmarked),-65.6%
10,O=C(O)COCC(=O)NC1CCN(Cc2ccccc2)CC1,12.5%
11,O=C(CN1CCC(n2nnc3cc(F)ccc32)CC1)NC1CC1,-4.99%
12,O=S(=O)(c1ccc(C(F)(F)F)cc1)N1CCCN(c2ccc(C(F)(F)F)cn2)CC1,5.3%
13,Cc1nc2ccc(S(=O)(=O)NCC(=O)NCCc3ccc(Cl)cc3)cc2s1,28.3%
14,Cc1ccc2cc(CN(Cc3ccco3)S(=O)(=O)c3c(C)ccc4nsnc34)c(=O)[nH]c2c1,2.82%
15,CCN(CC)CCCN(Cc1cc2cc3c(cc2[nH]c1=O)OCO3)C(=S)Nc1ccc(OC)cc1,-46.8%
16,CCOC(=O)C1(Cc2ccccc2C(F)(F)F)CCN(C2CCN(C(C)=O)CC2)CC1,-18.6%
17,CC1CCN(C(=O)CN(c2ccccc2)S(=O)(=O)N(C)C)CC1,14.2%
18,CCOC(=O)N1CCC(N2C(=O)c3ccccc3C2Nc2ccc(C)cc2)CC1 (centres unmarked),-32.8%
19,Cc1ccc(S(=O)(=O)N2CCCCC2)cc1NC(=O)c1ccc2c(=O)n3c(nc2c1)CCCCC3,-64.1%
20,CCn1c(SCC(=O)N2CCCc3ccccc32)nc2ccccc2c1=O,-18.7%
21,Cc1cccc(C(=O)OCC(=O)c2c(N)n(CC(C)C)c(=O)n(C)c2=O)c1[N+](=O)[O-],-29.1%
22,Cc1c(Nc2nc3ccccc3nc2NS(=O)(=O)c2ccccc2)c(=O)n(-c2ccccc2)n1C,-67.1%
23,Cc1nc2c(ccc3nc(NC(=O)c4ccc5c(c4)OCCO5)sc32)s1,-74.3%
24,Br.COc1ccc(C2=Nn3c(C)nnc3SC2)cc1,0.091%
25,O=C(CSc1nnc(-c2ccc(OC(F)F)cc2)o1)N1CCOCC1,-57%
26,CCOC(=O)N1CCN(Cc2nc3cc(NC(=O)c4ccco4)ccc3n2C)CC1,-26.5%
